# Source: PubChem
# Gal4-VP16 FLuc – VP16 counterscreen qHTS for inhibitors of ROR gamma transcriptional activity; hit rate 3.5% among 310,000; AID 2546, 2010; Potency, µM (top dose mostly 53.6 µM), without a hit: at the highest dose activity, negative = inhibition, most hits filed as inhibitors; Drosophila S2 Gal4-VP16 UAS-luciferase, luminescence, 20 h;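 further: Gal4-VP16 expression switched on by copper sulfate through the metallothionein promoter; on the % scale 0 is the no-effect control and ±100 the full control effect; nearly all actives have a fitted effect of over 50% in size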
# KB-V1 MDR tox – qHTS assay for MDR1-selective chemotherapeutics: Primary screen using the drug-selected MDR subline cells KB-V1; KB-V1 MDR cells viability, CellTiter-Glo, 72 h; Potency, µM (titrated, usually from 46.1 µM), most hits filed as cytotoxic; hit rate 3.4% among 400,000; further: on the % scale 0 is the no-effect control and ±100 the full control effect; nearly all actives have a fitted effect of over 60% in size
#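 qHTS viability screen in drug-selected KB-V1 MDR cells: 72 h compound treatment at 37 degrees C, ATP luminescence end point.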
# RORgamma inh – qHTS for inhibitors of ROR gamma transcriptional activity | Nuclear receptor ROR-gamma (Mus musculus), P51450 | Drosophila S2 Gal4-RORgamma UAS-luciferase reporter, 20 h | Potency, µM (highest dose often 53.6 µM), for the others: at the highest dose activity change, negative = inhibition, usual class: inhibitors | hit rate 5.4% among 310,000; further: on the % scale 0 is the no-effect control and ±100 the full control effect; nearly all actives have a fitted effect of over 60% in size
# Target sequence (P51450 whole entry, looked up, the tested form may be a part): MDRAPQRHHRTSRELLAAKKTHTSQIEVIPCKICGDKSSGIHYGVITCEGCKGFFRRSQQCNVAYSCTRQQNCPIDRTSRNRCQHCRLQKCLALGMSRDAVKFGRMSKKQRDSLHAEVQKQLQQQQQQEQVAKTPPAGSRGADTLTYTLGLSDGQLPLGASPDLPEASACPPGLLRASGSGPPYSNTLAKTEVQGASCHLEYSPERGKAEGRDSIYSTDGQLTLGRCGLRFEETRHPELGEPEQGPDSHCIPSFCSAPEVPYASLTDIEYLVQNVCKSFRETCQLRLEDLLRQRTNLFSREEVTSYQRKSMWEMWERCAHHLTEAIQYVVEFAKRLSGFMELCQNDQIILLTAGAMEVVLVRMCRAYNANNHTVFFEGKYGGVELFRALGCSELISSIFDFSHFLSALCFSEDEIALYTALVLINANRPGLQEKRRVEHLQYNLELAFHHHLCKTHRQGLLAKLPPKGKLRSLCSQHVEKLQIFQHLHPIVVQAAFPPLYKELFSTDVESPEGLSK
#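 ROR gamma transcriptional activity was tracked as Gal4-UAS luciferase output in stably transfected Drosophila Schneider cells, with compound added 1 hr before 700 uM copper sulfate induction and a 20 hr ambient-temperature incubation.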
# KB-3-1 tox – qHTS assay for MDR1-selective chemotherapeutics: Primary screen using the parental adenocarcinoma cell KB-3-1; Potency, µM (highest dose often 46.1 µM), hits mostly cytotoxic; hit rate 1.4% among 400,000; KB-3-1 viability, CellTiter-Glo ATP luminescence, 72 h; AID 1347075, 2019; further: on the % scale 0 is the no-effect control and ±100 the full control effect; nearly all actives have a fitted effect of over 60% in size
#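 Luminescent ATP read-out (CellTiter-Glo) measures survival of drug-naive KB-3-1 cells after 72 h compound exposure at 37 °C. Titration series was screened from lowest to highest concentration, with DMSO vehicle plates as background controls.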
# MCF10A rerep – A quantitative high throughput screen for small molecules that induce DNA re-replication in MCF 10a normal breast cells; Potency, µM (titrated, usually from 46.1 µM), inactives show top-dose activity, positive = re-replication, usual class: activators; MCF 10A DNA re-replication, Hoechst nuclear intensity, 48 h; hit rate 2.9% among 350,000; further: % of control where 0% means no effect; nearly all actives have a fitted effect of over 50% in size
# SW480 rereplic – A quantitative high throughput screen for small molecules that induce DNA re-replication in SW480 colon adenocarcinoma cells. SW480 DNA re-replication, Hoechst DNA content imaging, 48 h. AID 624297, 2012. hit rate 1.8% among 340,000. Potency, µM (series often up to 46.1 µM), for inactives: top-dose re-replication activation, actives largely listed as activators; further: % of control where 0% means no effect; nearly all actives have a fitted effect of over 55% in size
#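 Cells (250 per well) received 23 nL compound or DMSO by pin tool and were kept 48 hr at 37 C, 5% CO2. Nuclei were then stained with Hoechst for 40 min and scanned for DNA content.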
# Numbers without * were called inactive; i = inactive; u = inconclusive; x = no result given; [ ] = another dose, or the depositor's remark. Only some compounds are listed: those with a hit (about 10% of all), similar ones and a draw of the others. The call rests on the fitted dose curve; in most records, active means well fitted curve in the direction sought with a large enough effect; inconclusive means small, poorly fitted or top-dose-only effect, or another doubt; inactive means no such curve, though single readings can be large; an effect the other way counts as inactive or inconclusive. Potency means the concentration at half of the fitted maximal effect.
SMILES,Gal4-VP16 FLuc,KB-V1 MDR tox,RORgamma inh,KB-3-1 tox,MCF10A rerep,SW480 rereplic
O=c1[nH]c(-c2ccccn2)nc(C(F)(F)F)c1Br,5µM*,i,2.2µM*,u,18µM*,10µM*
CC(C)NC(=S)Nc1ccc(Oc2ccccc2)cc1,-17%,i,u,i,-11%,3%
CCN(CC(=O)Nc1sc2c(c1C#N)CCC(C)C2)Cc1nc2ccccc2c(=O)[nH]1 (centres undefined),u,i,2.5µM*,i,59%,18%
O=C(O)c1cc(N/N=C/c2ccc(-c3ccccc3)cc2)ccc1Cl,-7%,i,0%,i,3.3µM*,u
CCc1nc2ccccc2n1CCc1ccccc1,2%,i,8.9µM*,i,u,4%
CCCOc1ccc(CNC(=O)CN2C(=O)c3cccnc3Oc3ccc(C)cc32)cc1,x,i,x,i,x,x
COc1c(Br)cc(Br)cc1/C=N/NC(=O)c1ccncc1,-3%,i,14µM*,i,1%,13%
CCCCNC(=O)c1cc2c(=O)n3cccc(C)c3nc2n1C,-2%,x,2%,x,x,x
CC1=NN(c2nc(N)nc(/C(C#N)=C/c3ccc([N+](=O)[O-])o3)n2)C(C)(C)C1,x,u,x,u,3.3µM*,8.2µM*
CCn1c(-c2cc(-c3ccc(OC(C)C)cc3)nc3ccccc23)n[nH]c1=S,u,i,13µM*,i,17%,8%
O=C(Nc1cccc(F)c1)C1CCCN1S(=O)(=O)c1cccc2cccnc12 (centres undefined),0%,i,-14%,i,8%,-3%
COc1cc2ccc(C(C)=NNC(N)=S)cc2cc1OC,x,u,x,i,x,x
CCOC(=O)CCn1nc(-c2ccc(Cl)cc2)cc1N,25%,u,8%,21µM*,4%,2%
Cc1ccc(Nc2nc(N)c([N+](=O)[O-])c(N3CCC(C)CC3)n2)cc1C,-2%,23µM*,2%,u,0%,u
COc1cccc(-c2nc3c(C#N)c[nH]n3c2NC2CCCCC2)c1OC,x,i,x,i,x,x
CCn1cnc2cc(NCc3ccncc3)ccc21,5%,i,23%,i,15µM*,-6%
COc1ccc(Cl)cc1-c1cc(C(=O)Nc2ccc(C)c(NS(C)(=O)=O)c2)[nH]n1,x,i,x,i,x,x
CN(C)c1nc(NNC(=O)c2ccccc2)nc(N(C)C)n1,x,8.2µM*,x,i,-3%,0%
CN=c1scc(-c2ccc(F)cc2)n1/N=C/c1ccc(O)c(O)c1,0.79µM*,i,0.11µM*,u,u,15µM*
Nc1ccccc1OC1=NS(=O)(=O)c2ccccc21,x,i,x,u,x,x
Cc1ccc(C2CN(C)C3(C(=O)Nc4ccccc43)C23COc2ccccc2C3=O)cc1 (centres undefined),-5%,21µM*,20%,u,u,u
CCOC(=O)c1cnc(SCc2ccccc2)nc1N,-2%,u,18%,i,-12%,6%
CC(=O)c1ccc(C(=O)N(CCCN(C)C)c2nc3c(C)c(C)ccc3s2)cc1,x,i,x,i,x,x
Oc1[nH]c2ccccc2c1N=Nc1nc2ccccc2s1,-24%,i,u,i,14%,-4%
C=CCOc1ccc(CN(C)Cc2nc3cc(C(F)(F)F)ccc3c(=O)[nH]2)cc1,u,i,7.1µM*,i,2%,i[1.84 µM]
CCCCc1cc(=O)oc2cc(C)c3c(C(C)(C)C)coc3c12,x,i,x,i,x,x
CCOc1cc(/C=C2/C(=O)ON=C2C)cc(Br)c1O,u,i,u,i,0%,-3%
O=C(c1ccc(Cn2c(=S)[nH]c3ccccc3c2=O)cc1)N1CCN(c2ccccn2)CC1,u,u,11µM*,i,u,u
